Results published in PubChem BioAssay AID1159580 (chemical genetic matrix, 2015).
Values joined by “and” are separate entries in the source; they are usually repeats but may differ in a detail not shown here. Equal entries are not always repeated. Screen size: about 5,500 compounds; about 2,000 (36%) were called active. Not shown: some 18% with an inconclusive outcome. No stated cut-off is given here; in the data, active means normalized growth mostly below about 0.91 (no sharp cut-off); inconclusive means no clear call, values can overlap the other calls; inactive means mostly above about 0.92. This is one part of the list.

Assay: chemical genetic growth profiling, strain panel (AID 1159580);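 further: tested at 20 µM; growth read once vehicle control cultures reached saturation at 30 °C; 1 = growth at the plate median or of vehicle wells; lower values mean less growth of the strain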
Conditions: S. cerevisiae deletion strains, growth OD

Measured: normalized growth

CN1CCN(C2=Nc3ccccc3Oc3ccc(Cl)cc32)CC1
inactive: locus YAL013W, strain DEP1, hits give low values 0.995 and 0.98 | locus YAL021C, strain ccr4, hits give low values 0.981 | locus YAL026C, strain drs2, hits give low values 0.984 | locus YAL030W, strain snc1, hits give low values 1 | locus YAL040C, strain CLN3, hits give low values 0.979 | locus YBL061C, strain skt5, hits give low values 0.982 | locus YBR009C, strain hhf1, hits give low values 1.01 | locus YBR021W, strain FUR4, hits give low values 1.01 | locus YBR023C, strain chs3, hits give low values 1 | locus YBR171W, strain sec66, hits give low values 0.964 | locus YBR229C, strain ROT2, hits give low values 0.953 | locus YBR231C, strain swc5, hits give low values 0.988 | locus YBR279W, strain paf1, hits give low values 0.987 | locus YCL011C, strain gbp2, hits give low values 0.978 | locus YCL016C, strain dcc1, hits give low values 1 | locus YCL029C, strain bik1, hits give low values 0.994 | locus YCL061C, strain MRC1 (second series), hits give low values 0.992 | locus YCL061C, strain MRC1, hits give low values 0.989 | locus YCL069W, strain vba3, hits give low values 0.999 | locus YCR088W, strain abp1, hits give low values 0.993 | locus YDL005C, strain med2, hits give low values 0.972 | locus YDL035C, strain GPR1, hits give low values 0.988 | locus YDL040C, strain nat1, hits give low values 0.97 | locus YDL074C, strain BRE1, hits give low values 0.997 | locus YDL101C, strain DUN1, hits give low values 0.989 | locus YDL134C, strain PPH21, hits give low values 0.979 | locus YDL185W, strain tfp1, hits give low values 0.992 | locus YDL192W, strain arf1, hits give low values 0.991 | locus YDR001C, strain nth1, hits give low values 0.967 | locus YDR069C, strain doa4, hits give low values 0.969 | locus YDR101C, strain arx1, hits give low values 0.994 | locus YDR137W, strain rgp1, hits give low values 1.01 | locus YDR150W, strain NUM1, hits give low values 0.991 and 1.02 | locus YDR159W, strain sac3, hits give low values 0.972 | locus YDR162C, strain NBP2, hits give low values 1.01 | locus YDR195W, strain ref2 0.948 | locus YDR297W, strain sur2, hits give low values 0.99 | locus YDR318W, strain mcm21, hits give low values 0.977 | locus YDR334W, strain swr1, hits give low values 0.947 | locus YDR335W, strain msn5, hits give low values 0.982 | locus YDR363W, strain ESC2, hits give low values 0.928 | locus YDR388W, hits give low values 0.994 | locus YDR392W, strain spt3, hits give low values 1.05 | locus YDR502C, strain sam2, hits give low values 0.986 | locus YEL003W, strain gim4, hits give low values 0.976 | locus YEL037C, strain rad23, hits give low values 0.998 | locus YEL061C, strain CIN8 (second series), hits give low values 0.97 | locus YEL061C, strain CIN8, hits give low values 0.997 | locus YER002W, strain NOP16, hits give low values 0.974 | locus YER015W, strain faa2, hits give low values 0.996 | locus YER016W, strain bim1, hits give low values 1 | locus YER110C, hits give low values 0.985 | locus YER111C, strain swi4, hits give low values 0.998 | locus YER155C, strain BEM2 (second series), hits give low values 0.985 | locus YER155C, strain BEM2, hits give low values 0.996 | locus YER167W, strain BCK2, hits give low values 0.988 | locus YFR010W, strain ubp6, hits give low values 1.01 | locus YGL078C, strain dbp3, hits give low values 1 | locus YGL086W, strain mad1, hits give low values 0.974 | locus YGL167C, strain pmr1, hits give low values 0.984 | locus YGL173C, strain kem1, hits give low values 1.01 | locus YGL227W, strain vid30, hits give low values 0.956 | locus YGL240W, strain doc1, hits give low values 1.02 | locus YGL248W, strain PDE1, hits give low values 0.963 | locus YGL253W, strain hxk2, hits give low values 0.982 | locus YGR078C, strain PAC10, hits give low values 1.02 and 0.994 | locus YGR135W, strain pre9, hits give low values 0.981 | locus YGR229C, strain SMI1, hits give low values 0.983 | locus YGR252W, strain gcn5, hits give low values 0.956 | locus YHR013C, strain ard1, hits give low values 0.974 | locus YHR027C, strain rpn1, hits give low values 0.966 | locus YHR030C, strain SLT2, hits give low values 0.987 and 1.04 | locus YHR079C, strain IRE1 (second series), hits give low values 0.99 | locus YHR079C, strain IRE1, hits give low values 1.06 | locus YHR094C, strain hxt1, hits give low values 0.991 | locus YHR129C, strain ARP1, hits give low values 0.991 | locus YHR142W, strain chs7, hits give low values 0.956 | locus YHR200W, strain rpn10, hits give low values 0.987 | locus YIL066C, strain RNR3, hits give low values 0.971 | locus YIL073C, strain SPO22, hits give low values 0.989 | locus YIL125W, strain kgd1, hits give low values 0.992 | locus YIR030C, strain dcg1, hits give low values 0.991 | locus YJL092W, strain hpr5, hits give low values 0.978 | locus YJL095W, strain BCK1 (second series), hits give low values 0.964 | locus YJL095W, strain BCK1, hits give low values 0.981 and 1.03 | locus YJL115W, strain asf1, hits give low values 0.926 | locus YJL129C, strain trk1, hits give low values 0.971 | locus YJL134W, strain LCB3, hits give low values 0.992 | locus YJL154C, strain vps35, hits give low values 0.97 | locus YJL164C, strain tpk1, hits give low values 0.998 | locus YJL166W, strain qcr8, hits give low values 0.975 | locus YJL168C, strain set2, hits give low values 0.991 | locus YJL187C, strain SWE1 (second series), hits give low values 0.983 | locus YJL187C, strain SWE1, hits give low values 0.99 | locus YJR043C, strain POL32, hits give low values 1.01 | locus YJR066W, strain TOR1, hits give low values 0.931
